From the supplement of paper PMC10338343 come the findings set out here.

± gives the standard deviation.

The subject of the test is MILI (PIWIL2) piRISC loaded with L1MC piRNA (26 nt). The test can be described thus: pre-steady-state target cleavage rate (min^-1); guide: L1MC piRNA 5'p-UAACUAAAUACUAUGCAAGCUGUAGG; MIWI and MILI are mouse PIWI proteins and EfPiwi is from a freshwater sponge; tags in brackets are library labels; higher = faster piRNA-guided slicing of the target. To be noted: auxiliary factor: none (no GTSF1). In outline: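 The pre-steady-state cleavage rate came from a burst-and-steady-state fit to pooled data from three Cleave-'n-Seq trials, in which uncleaved targets were sequenced and normalised to depth and to weakly complementary targets. Each reaction held 0.1 nM transcribed, DNA-blocked target RNA library and 1 nM active affinity-purified piRISC carrying one synthetic guide, with or without 500 nM GTSF1 partner protein, in HEPES–potassium acetate buffer at 33 °C for 0–8 or 0–960 min. k3 was capped at 0.0001 min^-1.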
Regarding UCCUGGAUGUCGUUGCAUAGGUAUUUAGUUA, the “pre-steady-state target cleavage rate” value came to 0.00509 ± 0.0029. In the case of UCCUGGAUGUCGAACCAAAGUAUUUAGAUA it was below 0.0001; in that of UCCUGGAUGUCGUUGCAUAGUUAUUAGUUA, 0.00364 ± 0.0031; in that of UCCUGGAUGUCGAACGAUAGUGUUUAGUUA, below 0.0001. To UCCUGGAUGUCGAACGUUAGCAUUUAGUUA belongs below 0.0001.
